Source: PubChem BioAssay
Active and inactive are the calls of the source.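 Rule for the calls, unless noted: active = fluorescence slope after compound addition differing from the mean of all screened samples at 99.7% confidence, in either direction; inactive = the rest.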

Tests used:
[1] = inhibitors of TNFa-induced NFkB p65 translocation, primary screen, imaging, HUVEC, MLSMR starter and 10KST1 sets (AID 438;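 active = inhibition above 20% together with a positive visual image hit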;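 note: compound added about 3h40 before a 20 min TNFalpha stimulation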;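 for inhibition: signal is the nuclear over cytoplasmic p65 intensity ratio per well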); settings: HUVEC TNFa-induced p65 nuclear translocation; cell count: measured here: nuclei count (cytotoxicity indicator), at 2.08 µM; inhibition: at 2 µM, stronger effect = higher value, 0% TNFa-plus-vehicle, 100% no-TNFa wells
[2] = reduction of polyQ htt aggregates in cells – imaging, exon1htt(103Q)mCFP cells, high-content imaging, primary screen (AID 483;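 active = visual image review flags a hit and inhibition of aggregation exceeds 20%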;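 note: compound exposure lasted 3 days before fixation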;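 for nuclei count: percent of the per-plate median nuclei count of sample wells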); settings: exon1htt(103Q)mCFP cell line, aggregate imaging, at 2 µM; inhibition of aggregation: stronger effect = higher value; nuclei count: measured here: cell count, toxicity
[3] = endothelial E-selectin expression blockers – imaging, HUVEC, immunofluorescence, MLSMR starter and 10KST1 sets, primary screen (AID 487;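 active = visually confirmed hit in the image check and inhibition above 20%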;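 for inhibition: signal is fraction of cell area covered by stained E-selectin grains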;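 for nuclei count: 100% = median nuclei count of all wells on the same plate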); settings: HUVEC TNFalpha-induced E-selectin immunofluorescence imaging, at 2 µM; inhibition: stronger effect = higher value; nuclei count: measured here: cell number, toxicity
[4] = biological target: Voltage-gated potassium channel subunit beta-2 (Rattus norvegicus) (UniProt P62483); test: inhibitors of rat Kvbeta2 reductase activity – biochemical, NADPH fluorescence, primary screen (AID 622;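 active = fluorescence slope higher than the sample average by over 3 SD, cut at about -0.22 in these data, passing the limit was not always enough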;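 note: slope of raw intensity against log time taken from 70 to 1610 s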); settings: recombinant KvBeta, 4-cyanobenzaldehyde reduction, at 10 µM, stronger effect = higher value
[5] = biological target: Voltage-gated potassium channel subunit beta-2 (Rattus norvegicus) (UniProt P62483); test: enhancers of rat Kvbeta2 NADPH turnover – biochemical, NADPH fluorescence, primary screen (AID 623;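 active = NADPH fluorescence slope more negative than the mean of all samples by about 3 SD, 99.7% confidence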;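 note: fluorescence intensity change per second fitted from 20 to 320 s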); settings: Recombinant KvBeta, NADPH fluorescence decrease slope, 10 min; at 10 µM; stronger effect = lower value
[6] = biological target: Alpha-2C adrenergic receptor (Homo sapiens) (UniProt P18825); test: compounds altering alpha2C-coupled GIRK flux – cell-based, HEK293 alpha2C/GIRK1/2, thallium flux, primary screen (AID 624); settings: thallium flux BTC fluorescence, at 10 µM, actives lie on both sides;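 note: slope of fluorescence ratio to pre-addition baseline per second over 15 to 24 s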
[7] = blockers of RIG-like receptor reporter activation – cell-based, Sendai virus stimulus, luciferase, 10K MLSCN set, TLR/RLR signaling modifier project, primary screen (AID 602276;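 active = inhibition at or above 50% at 10 µM; inactive = inhibition below 50%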;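 note: firefly luciferase from ISG56 promoter only with Renilla not read in this screen; 0% = Sendai virus plus DMSO and 100% = medium plus DMSO without virus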); settings: HEK293 RL24 IRF3 luciferase reporter, at 10 µM, stronger effect = higher value
[8] = TLR3 IRF3 reporter activation blockers – cell-based, poly I:C stimulus, luciferase, 10K MLSCN set, primary screen (AID 602277;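 active = inhibition of the reporter signal at or above 50%; inactive = inhibition below 50%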); settings: HEK293-TLR3 RL24 IRF3 luciferase reporter, at 10 µM, stronger effect = higher value

Alpha-2C adrenergic receptor (Homo sapiens), sequence (P18825 whole entry, looked up): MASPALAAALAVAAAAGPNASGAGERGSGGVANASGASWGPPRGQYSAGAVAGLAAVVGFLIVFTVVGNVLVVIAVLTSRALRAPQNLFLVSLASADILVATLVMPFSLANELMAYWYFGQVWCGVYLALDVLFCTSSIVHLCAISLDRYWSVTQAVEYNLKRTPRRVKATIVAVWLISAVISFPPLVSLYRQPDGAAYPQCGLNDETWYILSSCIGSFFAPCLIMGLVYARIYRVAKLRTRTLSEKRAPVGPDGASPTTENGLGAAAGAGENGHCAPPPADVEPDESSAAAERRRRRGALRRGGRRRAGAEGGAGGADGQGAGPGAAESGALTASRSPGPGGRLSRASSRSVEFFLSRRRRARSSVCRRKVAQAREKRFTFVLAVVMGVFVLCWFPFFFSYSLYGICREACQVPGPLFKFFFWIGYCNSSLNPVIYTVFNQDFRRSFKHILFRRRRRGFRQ
Voltage-gated potassium channel subunit beta-2 (Rattus norvegicus), sequence (P62483 whole entry, looked up): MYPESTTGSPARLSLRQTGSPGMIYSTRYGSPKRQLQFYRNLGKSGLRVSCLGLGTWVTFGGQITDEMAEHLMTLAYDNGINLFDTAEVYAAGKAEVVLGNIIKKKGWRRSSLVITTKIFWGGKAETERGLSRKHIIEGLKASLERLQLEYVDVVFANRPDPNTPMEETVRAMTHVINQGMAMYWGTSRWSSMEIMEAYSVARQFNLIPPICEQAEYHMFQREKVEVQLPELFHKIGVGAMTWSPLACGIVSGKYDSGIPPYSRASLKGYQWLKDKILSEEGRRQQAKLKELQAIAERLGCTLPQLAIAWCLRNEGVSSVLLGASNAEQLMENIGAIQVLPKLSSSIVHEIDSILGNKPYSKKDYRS

Structure (SMILES)	cell count [1]	inhibition [1]	inhibition of aggregation [2]	nuclei count [2] [%]	inhibition [3]	nuclei count [3] [%]	fluorescence slope [4]	NADPH fluorescence slope [5]	slope [6]	inhibition [7]	inhibition [8]
COCCn1c(C23CC4CC(CC(C4)C2)C3)n[nH]c1=S	866	3.6% (inactive)	-13.1% (inactive)	106	-91.1% (inactive)	129	-0.44 (inactive)	-2.3e-05 (inactive)	0.00347 (inactive)	14.6% (inactive)	42.9% (inactive)
CCC(C)NC(=O)c1ccccc1NC(=O)C(C)N(c1ccccc1)S(C)(=O)=O (stereo not drawn)	643	3.1% (inactive)	5% (inactive)	108	-7% (inactive)	99.9	-0.479 (inactive)	8.2e-06 (inactive)	0.00595 (inactive)	5.01% (inactive)	28.8% (inactive)
Cc1cnc(C(=O)Nc2nnc(C(C)C)s2)cn1	569	-8.8% (inactive)	10.8% (inactive)	107	-28.6% (inactive)	118	-0.5 (inactive)	-3.3e-05 (inactive)	0.00641 (inactive)	-25.1% (inactive)	-89.5% (inactive)
COc1ccc(NC(=O)C2CCCN(S(=O)(=O)c3cccc4cccnc34)C2)cc1OC (stereo not drawn)	551	-2.6% (inactive)	-0.5% (inactive)	104	-24.3% (inactive)	109	-0.559 (inactive)	8e-06 (inactive)	0.007 (inactive)	14.2% (inactive)	24.7% (inactive)
O=C(OCC(=O)N1CCCCCC1)c1cccs1	295	7.1% (inactive)	3.3% (inactive)	103	4.3% (inactive)	107	-0.53 (inactive)	-5.7e-05 (inactive)	0.00485 (inactive)	-20.1% (inactive)	-75.3% (inactive)
Cn1c2ccccc2c2ncn(CCCN3CCOCC3)c(=O)c21	715	-0.6% (inactive)	-15.1% (inactive)	94	5.6% (inactive)	113	-0.383 (inactive)	2e-05 (inactive)	0.00539 (inactive)	5.16% (inactive)	23.7% (inactive)
Cc1cc(C)c(C)c(OCC(=O)NCC2CCCO2)c1 (stereo not drawn)	371	-13.5% (inactive)	-15% (inactive)	97.1	-65.1% (inactive)	110	-0.521 (inactive)	-3.4e-05 (inactive)	0.0063 (inactive)	-5.32% (inactive)	21% (inactive)
CCOc1ccc(-c2nnc3sc(-c4c(OC)cccc4OC)nn23)cc1	434	2.8% (inactive)	0.4% (inactive)	102	-65.6% (inactive)	111	-0.609 (inactive)	-3.7e-05 (inactive)	0.00506 (inactive)	10.1% (inactive)	3.17% (inactive)
CCN(Cc1ccccc1)C(c1ccncc1)c1nnnn1C(C)(C)C (stereo not drawn)	618	11.6% (inactive)	-32% (inactive)	122	-42.3% (inactive)	116	-0.606 (inactive)	-3.2e-05 (inactive)	0.0048 (inactive)	17.8% (inactive)	21.6% (inactive)
COCCn1c(C)cc(C(=O)COC(=O)c2n[nH]c3ccccc23)c1C	330	3.7% (inactive)	2.3% (inactive)	98.9	-26.9% (inactive)	114	-0.5 (inactive)	-4.3e-05 (inactive)	0.00592 (inactive)	71.8% (active)	49.1% (inactive)
CCCn1c(=O)c2ccccc2n2c(SCCOc3ccccc3F)nnc12	574	-10.2% (inactive)	4.4% (inactive)	85.2	0.6% (inactive)	156	-0.477 (inactive)	4.6e-05 (inactive)	0.00598 (inactive)	-3.21% (inactive)	-3.55% (inactive)
COc1ccc(OCC(O)Cn2c(Br)nc3c2c(=O)[nH]c(=O)n3C)cc1 (stereo not drawn)	221	2.4% (inactive)	15.5% (inactive)	74.9	-39.9% (inactive)	155	-0.6 (inactive)	-3.5e-05 (inactive)	0.00397 (inactive)	35% (inactive)	27.6% (inactive)
CCOc1cc(C2NC(=O)NC(O)(C(F)(F)F)C2C(=O)c2ccccc2)ccc1OC (stereo not drawn)	383	6.8% (inactive)	4.9% (inactive)	86.1	-51% (inactive)	121	-0.378 (inactive)	3.5e-05 (inactive)	0.00542 (inactive)	5.58% (inactive)	11.7% (inactive)
Cc1cc(C(=O)NCCN2CCN(c3cccc(Cl)c3)CC2)n(-c2ccccc2)n1	647	5.5% (inactive)	-25.2% (inactive)	78.7	-50.5% (inactive)	108	-0.531 (inactive)	-2.8e-05 (inactive)	0.00538 (inactive)	16.7% (inactive)	35% (inactive)
Cc1cccc(C2CC(c3ccccc3)Nc3nc(N)nn32)c1 (stereo not drawn)	626	-3.4% (inactive)	7.7% (inactive)	114	-47.9% (inactive)	120	-0.517 (inactive)	-5.7e-06 (inactive)	0.00697 (inactive)	9.21% (inactive)	18.7% (inactive)
Cn1c(=O)c2c([nH]c(=O)n2C)n(C)c1=O	364	1.7% (inactive)	2.6% (inactive)	104	16.9% (inactive)	101	-0.435 (inactive)	-0.000114 (inactive)	0.00554 (inactive)	18% (inactive)	20.1% (inactive)
CC(c1ccco1)N(Cc1ccco1)C(=O)Nc1ccccc1 (stereo not drawn)	511	1% (inactive)	13.9% (inactive)	90.3	-45.1% (inactive)	97.5	-0.574 (inactive)	5.2e-05 (inactive)	0.00511 (inactive)	-3.9% (inactive)	-21.4% (inactive)
CC(=O)NCCc1nc2ccccc2[nH]1	736	-4.3% (inactive)	-14% (inactive)	114	-6.5% (inactive)	106	-0.553 (inactive)	-2.7e-05 (inactive)	0.00636 (inactive)	12.7% (inactive)	33.6% (inactive)
O=C(NC1CCCCC1)C1CCCN1C(=O)NCc1ccccc1 (stereo not drawn)	317	3.4% (inactive)	7.5% (inactive)	106	-33.5% (inactive)	120	-0.43 (inactive)	-5.2e-05 (inactive)	0.00543 (inactive)	5.02% (inactive)	10.2% (inactive)
COc1ccc(-c2nc3c(c(SCC(=O)N4CCOCC4)n2)COC(C)(C)C3)cc1	510	23.4% (active)	-8.2% (inactive)	100	33% (inactive)	117	-0.387 (inactive)	1.1e-05 (inactive)	0.00848 (inactive)	12.6% (inactive)	19.9% (inactive)
COc1ccc(-c2ccc(-c3noc(-c4cccs4)n3)c(OC)n2)cc1	391	6.8% (inactive)	20.7% (inactive)	95.6	-18.2% (inactive)	102	-0.0459 (active)	-6.5e-07 (inactive)	0.00541 (inactive)	-28.9% (inactive)	-86.9% (inactive)
COc1cccc(S(=O)(=O)Nc2ccc(C(=O)N3CCN(C(=O)c4ccco4)CC3)cc2)c1	448	-3.9% (inactive)	-8% (inactive)	108	-65.5% (inactive)	124	-0.507 (inactive)	-3.8e-05 (inactive)	0.00603 (inactive)	8.1% (inactive)	7.91% (inactive)
Cc1cc(C(F)(F)F)nc(NCc2cccnc2)n1	597	-31.3% (inactive)	-19.1% (inactive)	97.7	-79.3% (inactive)	120	-0.529 (inactive)	1.9e-05 (inactive)	0.00686 (inactive)	-7.81% (inactive)	-18.3% (inactive)
COc1cccc(C(=O)Nc2ncc3c(n2)CC(C)CC3=O)c1 (stereo not drawn)	390	2.5% (inactive)	3% (inactive)	95.8	-0.5% (inactive)	88.1	-0.592 (inactive)	-5.1e-05 (inactive)	0.00534 (inactive)	-6.66% (inactive)	-7.05% (inactive)
CCOC(=O)C1CCN(C(=O)COc2ccc(S(=O)(=O)NC(C)C)cc2Cl)CC1	718	1.5% (inactive)	9% (inactive)	109	-3.9% (inactive)	97.5	-0.46 (inactive)	-1.1e-05 (inactive)	0.00357 (inactive)	12% (inactive)	9.55% (inactive)
COC(=O)c1ccc(-c2nn(C)c(=O)c3ccccc23)cc1	493	-5.5% (inactive)	-11.1% (inactive)	76.7	-13.3% (inactive)	97.9	-0.55 (inactive)	-3e-05 (inactive)	0.00686 (inactive)	8.98% (inactive)	29.2% (inactive)
Cc1nc2ccc(S(=O)(=O)NCC(=O)N3CCCCC3)cc2s1	277	-3% (inactive)	11.4% (inactive)	79.6	27.3% (inactive)	94.4	-0.488 (inactive)	-4.1e-05 (inactive)	0.00708 (inactive)	-10.6% (inactive)	-1.82% (inactive)
CCOC(=O)c1[nH]c(CSc2nnc(-c3ccc(OC)cc3)o2)c(C(=O)OCC)c1C	609	1.4% (inactive)	-12.6% (inactive)	124	-39.2% (inactive)	119	-0.304 (inactive)	-5.8e-05 (inactive)	0.00625 (inactive)	7.64% (inactive)	24.1% (inactive)
